IL1B secr inh: blocks inflammasome-driven IL-1 beta release; THP-1 LPS/ATP IL-1B secretion, AlphaLISA, 16 h; active compounds read low; activity change, % at 57.5 µM; 4.7% of 360,000 active; in the data active = activity change below about -50%; inconclusive = mostly about -30% to -49%
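Secreted IL-1B measured by AlphaLISA bead assay after 16 h compound exposure of THP-1 cells; compounds (final up to 57.5 uM) added 1 h before LPS (250 ng/mL) and ATP (1.25 mM) stimulation; lower signal means less secretion.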
TDP1 cell noCPT: qHTS for Inhibitors of human tyrosyl-DNA phosphodiesterase 1 (TDP1): qHTS in cells in absence of CPT. DT40 Tdp1-/- hTDP1 cells, no CPT, ATP luminescence, 48 h. Potency, µM (doses to about 46.2 µM), usual class: inhibitors. 15% of 420,000 active; also: nearly all actives have a fitted effect of over 55% in size
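Growth of hTDP1-complemented DT40 Tdp1-knockout cells is measured by ATP luminescence after at least 48 hr compound exposure at 37 °C, with DMSO substituting for the 20 nM CPT used in the parallel screen.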
HT1080-NT tox: kills 2HG-producing HT-1080-NT fibrosarcoma cells | HT-1080-NT fibrosarcoma viability, CellTiter-Glo ATP luminescence, 48 h | Potency, µM (doses to about 46.1 µM), usual class: cytotoxic | 1.6% of 360,000 active;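 also: NT is the 2HG producing partner of a matched IDH1 knockdown line; nearly all actives have a fitted effect of over 55% in size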
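Luminescent CellTiter-Glo readout after 48 hours of compound exposure at 37 degrees C defined viability of HT-1080-NT cells. Activity was normalized to DMSO wells and cell-free media wells; concentration-response curves were fitted and assigned curve classes.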
HT1080 IDH1KD tx: HT-1080 IDH1 knockdown cell toxicity (counter line); 2% of 360,000 active; HT-1080 IDH1 knockdown viability, ATP luminescence, 48 h; Potency, µM (titrated, usually from 46.1 µM), most hits filed as cytotoxic
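Assay cells: HT-1080 with IDH1 knockdown, 750 per well, RPMI/5% FBS. Exposure: 48 h at 37 °C following 2 h pre-incubation. Read: CellTiter-Glo luminescence; fitted concentration-response, curve class assigned.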
DT40 TDP1 CPT: growth inhibition of DT40 Tdp1-/-;hTDP1 cells with camptothecin (screen for TDP1 inhibitors); AID 686979; Potency, µM (highest dose often 46.2 µM), most hits filed as inhibitors; 12% of 420,000 active; chicken DT40 Tdp1-/-;hTDP1 cells + 20 nM CPT, ATP luminescence, 48 h; also: nearly all actives have a fitted effect of over 55% in size
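Cell growth measured by CellTiter-Glo luminescence after a minimum 48 h, 37 C compound exposure with 20 nM CPT in Tdp1-knockout DT40 cells stably expressing hTDP1, seeded 400/well; qHTS titration format.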
Of the large screens only hits and unclear results are named; the others gave an inactive call. Most compounds without a hit are left out; they make up all but 19% or so of the library. Unless noted, calls follow the shape of the dose curve; as a rule, active = well fitted curve in the direction sought with a large enough effect; inconclusive = small, poorly fitted or top-dose-only effect, or another doubt; inactive = no such curve, though single readings can be large; an effect the other way counts as inactive or inconclusive.

O=C(Nc1ccc2oc(-c3cccc4c(Br)cccc34)nc2c1)c1ccc(F)cc1	TDP1 cell noCPT 10µM, DT40 TDP1 CPT inconclusive (no result: IL1B secr inh, HT1080-NT tox, HT1080 IDH1KD tx)
Cc1cccc(C)c1-n1nnnc1C1c2ccccc2C(=O)N1C1CC1 (stereo not given)	HT1080 IDH1KD tx inconclusive
N#C/C(=N\Nc1ccc(Cl)c(Cl)c1)C(=O)C1CC1	IL1B secr inh inconclusive, TDP1 cell noCPT 6.5µM, HT1080-NT tox inconclusive, HT1080 IDH1KD tx 2.9µM, DT40 TDP1 CPT 21µM
CC(=O)Nc1ccc(-c2ccnc3c2CC(C(=O)Nc2cccnc2)O3)cc1 (stereo not given)	TDP1 cell noCPT 3.7µM, HT1080-NT tox 13µM, HT1080 IDH1KD tx 13µM, DT40 TDP1 CPT 5.2µM
COc1ccc(NC(=O)COC(C)=O)cc1Cl	DT40 TDP1 CPT inconclusive
O=C(NCC12CC3CC(CC(C3)C1)C2)c1cc2n(n1)C(C(F)(F)F)CC(c1ccco1)N2 (stereo not given)	IL1B secr inh -87, TDP1 cell noCPT 15µM, HT1080-NT tox inconclusive, DT40 TDP1 CPT 10µM
CC1CCCCN1CC(=O)Nc1sc2c(c1C#N)CCC2 (stereo not given)	none
COc1ccc(-c2ccc(CN3C(C(C)C)C(=O)N(Cc4cn(CCC5OCCCO5)nn4)CCS3(=O)=O)cc2)cn1 (stereo not given)	TDP1 cell noCPT 21µM, DT40 TDP1 CPT 15µM
Cc1ccc(S(=O)(=O)c2nc(-c3ccccc3Br)oc2N(C)C)cc1	TDP1 cell noCPT inconclusive, HT1080 IDH1KD tx inconclusive, DT40 TDP1 CPT 21µM
CCCCC(CC)C(=O)O (stereo not given)	none
Cc1ccc(S(=O)(=O)c2nc(-c3ccccc3Cl)oc2N(C)C)cc1	TDP1 cell noCPT 10µM, HT1080-NT tox inconclusive, HT1080 IDH1KD tx inconclusive, DT40 TDP1 CPT 7.3µM
COc1ccc(N2CC(C(=O)N3CCC4(CC3)CC(=O)c3ccccc3O4)CC2=O)cc1 (stereo not given)	TDP1 cell noCPT inconclusive, HT1080-NT tox inconclusive, DT40 TDP1 CPT inconclusive
COc1ccccc1NC(=O)C(C)Sc1nnc2ccc3ccccc3n12 (stereo not given)	TDP1 cell noCPT inconclusive, DT40 TDP1 CPT 21µM (no result: IL1B secr inh, HT1080-NT tox, HT1080 IDH1KD tx)
CCN1CCN(Cc2c3ccccc3cc3ccccc23)CC1	IL1B secr inh -86.3, TDP1 cell noCPT inconclusive, DT40 TDP1 CPT inconclusive
Cc1ccc(NC(=O)CSC2=Nc3ccccc3C3=NC(Cc4ccccc4)C(=O)N23)cc1C (stereo not given)	TDP1 cell noCPT 13µM, DT40 TDP1 CPT 9.2µM (no result: IL1B secr inh, HT1080-NT tox, HT1080 IDH1KD tx)
Cc1ccc(-c2nnc(N3CCN(c4ccccn4)CC3)c3ccccc23)cc1	IL1B secr inh -89, TDP1 cell noCPT inconclusive, HT1080 IDH1KD tx inconclusive, DT40 TDP1 CPT inconclusive
CCc1c(C)sc(NC(=O)Cn2nc(C(F)(F)F)c3c2CCCC3)c1C#N	TDP1 cell noCPT inconclusive, HT1080-NT tox inconclusive, HT1080 IDH1KD tx inconclusive, DT40 TDP1 CPT inconclusive
CC(=O)c1cccc(-c2ccnc3c2CC(C(=O)Nc2cccc(NS(C)(=O)=O)c2)O3)c1 (stereo not given)	TDP1 cell noCPT 9.2µM, HT1080-NT tox inconclusive, HT1080 IDH1KD tx 18µM, DT40 TDP1 CPT 15µM
FC(F)(F)COc1nc(OCC(F)(F)F)nc(N2CCN(c3ccccc3)CC2)n1	IL1B secr inh -54, TDP1 cell noCPT inconclusive
O=C(CCC1N=C2c3ccccc3N=C(SCc3ccc(Cl)cc3)N2C1=O)N1CCN(c2ccccc2)CC1 (stereo not given)	TDP1 cell noCPT 21µM, DT40 TDP1 CPT 16µM (no result: IL1B secr inh, HT1080-NT tox, HT1080 IDH1KD tx)
Nc1ncnc2c1ncn2[C@@H]1O[C@H](CNC(=O)[C@H](N)Cc2cscn2)[C@@H](O)[C@H]1O	none
COc1cc(/C=C(\C#N)C(=O)Nc2cc(C(F)(F)F)ccc2Cl)ccc1OCC(=O)Nc1cccc(C(F)(F)F)c1	TDP1 cell noCPT inconclusive, DT40 TDP1 CPT 23µM
CC(C)(C)c1ccc(-c2cn(-c3ccc(Br)cc3)c3[n+]2CCCS3)cc1	IL1B secr inh -99, TDP1 cell noCPT 0.18µM, HT1080-NT tox 23µM, HT1080 IDH1KD tx 8.2µM, DT40 TDP1 CPT 0.16µM
Cc1ccc(-c2cc(C(=O)N/N=C/c3c(C)nn(-c4ccccc4)c3C)n[nH]2)s1	TDP1 cell noCPT 0.82µM, HT1080-NT tox 1.64µM, HT1080 IDH1KD tx 1.84µM, DT40 TDP1 CPT 0.651µM
CN(Cc1ccccc1)C(=O)c1cc(-c2cccc(Cl)c2)on1	TDP1 cell noCPT inconclusive, DT40 TDP1 CPT 23.1µM (no result: IL1B secr inh, HT1080-NT tox, HT1080 IDH1KD tx)
COc1cccc(-c2nn(-c3ccc(C)cc3)cc2C(=O)N2CCc3cc(OC)c(OC)cc3C2)c1	TDP1 cell noCPT inconclusive, HT1080-NT tox inconclusive, HT1080 IDH1KD tx 21µM, DT40 TDP1 CPT 18µM
CCOC(=O)Nc1sc2c(c1C(N)=O)CCC(C)C2 (stereo not given)	none
Cc1ccc2nc(N(CCCN(C)C)C(=O)c3sc4ccccc4c3Cl)sc2c1	IL1B secr inh -91, TDP1 cell noCPT 26µM, HT1080-NT tox inconclusive, DT40 TDP1 CPT 16µM
CCc1noc(C)c1C(=O)Nc1cc(S(=O)(=O)N2CCCCC2)ccc1N(C)C	TDP1 cell noCPT inconclusive, DT40 TDP1 CPT inconclusive
CC(Oc1cccc(Cl)c1)C(=O)N(C)CC(=O)Nc1ccc(N2CCOCC2)cc1 (stereo not given)	TDP1 cell noCPT 16µM, DT40 TDP1 CPT 13µM
CC1=NN(c2ccccc2)C(=O)C1C(=O)c1ccc(Cl)cc1 (stereo not given)	TDP1 cell noCPT 23.1µM, HT1080-NT tox inconclusive, DT40 TDP1 CPT 20.6µM
CC1S/C(=N/N=C/c2ccco2)N(Cc2ccccc2)C1=O (stereo not given)	TDP1 cell noCPT 9.2µM, DT40 TDP1 CPT inconclusive
COc1ccc(NC(=O)CN(Cc2ccco2)Cc2ccco2)cc1S(=O)(=O)N1CCCCC1	TDP1 cell noCPT inconclusive, DT40 TDP1 CPT 23µM
COc1ccc(C)cc1NC(=O)c1cc(S(=O)(=O)NCCC2=CCCCC2)ccc1F	TDP1 cell noCPT inconclusive, DT40 TDP1 CPT 21µM (no result: IL1B secr inh, HT1080-NT tox, HT1080 IDH1KD tx)
COCCNC(=O)C1(C)CCN(Cc2ccc3ccccc3c2Br)C1 (stereo not given)	TDP1 cell noCPT 10µM, DT40 TDP1 CPT 29µM
COc1c(C)cc(C(O)c2ncc(-c3ccccc3F)[nH]2)cc1C (stereo not given)	TDP1 cell noCPT inconclusive, HT1080-NT tox inconclusive, HT1080 IDH1KD tx inconclusive, DT40 TDP1 CPT inconclusive
COCCNC(=O)c1oc2ccc3c(c2c1C)C(O)CC(C)(C)O3 (stereo not given)	none
COc1ccc(CCNC(=O)CSc2nc3[nH]ncc3c(=O)n2-c2ccc(C)c(Cl)c2)cc1OC	none
Nc1c(Cl)cc2c(c1Oc1ccccc1)C(=O)c1ccccc1C2=O	IL1B secr inh -71
CCOc1ccc(NC(=O)CSc2nnc3c(n2)[nH]c2ccc(S(=O)(=O)N(C)C)cc23)cc1	TDP1 cell noCPT inconclusive (no result: IL1B secr inh)
CCOC(=O)COc1c(C(=O)OC)sc2ncccc12	none
Cc1cc(OCc2cc(C(=O)N(C)C3CCOCC3)no2)cc(C)c1Cl	TDP1 cell noCPT inconclusive, DT40 TDP1 CPT inconclusive
Cc1nn(C)c(C)c1/C=C/C(=O)O	none

High-throughput results from PubChem.
